The results in this text go back to PubChem BioAssay (NCATS).

The nature of experiment [1]: Viability qHTS for spleen associated tyrosine kinase inhibitor (SYKi) naive MV4-11 cells (AID 1963823). Note: nearly all actives have a fitted effect of over 40% in size. The gist of the method: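 SYKi-naive MV4-11 AML cells, 500 per well, were exposed to library compounds for 72 hr at 37 C, 5% CO2. Viability was then read by CellTiter-Glo luminescence after 10 min at room temperature.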
On the technique in general: In qHTS, concentration-response curves come from the screen itself.

Experiment [2] is described as follows: Viability qHTS for spleen associated tyrosine kinase inhibitor (SYKi) drug resistant MV4-11 cells (AID 1963824). Note: nearly all actives have a fitted effect of over 35% in size. The gist of the method:
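SYK inhibitor-resistant MV4-11 AML cells, 500 per well, added to predispensed compounds and incubated 72 hr at 37 C, 5% CO2. Viability measured by CellTiter-Glo luminescence after 10 min at room temperature.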

“And” between values parts separate entries of the source, which are not always exact repeats. Identical values can stand only once. Records with an inconclusive call do not appear. Values without a mark were called inactive. The source made the active and inactive calls. Calls come from the whole dose curve; as a rule, active = well fitted cell-killing curve with a large enough effect; inconclusive = small, poorly fitted or top-dose-only effect, or effect the other way; inactive = no such curve, though single readings can be large or run the other way.
Potency is the fitted concentration of half-maximal effect.

For `C=C1CC[C@@H]2[C@](C)(CO)[C@H](O)CC[C@@]2(C)[C@@H]1C/C=C1/C(=O)OC[C@@H]1O`, the Potency was 4.53 µM (active) in experiment [1] and 3.21 µM (active) in experiment [2].
The like results for `C[C@@H]1CC2OC(=O)C3=C2C(CCC3O)[C@@]12C[C@@H](c1ccoc1)OC2=O` (some centres not stated) were, in that order, “inactive” and “inactive”.
For `COc1ccc(CN2CCN(C(c3ccc(F)cc3)c3ccc(F)cc3)CC2)c(OC)c1OC`, the Potency was 15 µM (active) and 14.6 µM (active) in experiment [1]; 21.1 µM (active) and 16.4 µM (active) in experiment [2].
For `O=C(Nc1ccc2[nH]ncc2c1)C1CCC1`, the Potency result in experiment [1] and in experiment [2] was “inactive” throughout.
Consider `CCN1CCN(Cc2ccc(C(=O)Nc3ccc(C)c(Oc4ccc5c(c4)CC(=O)N5)c3)cc2C(F)(F)F)CC1`, for which the results for the Potency in experiment [1] and in experiment [2] were 5.8 µM (active) and 8.2 µM (active), respectively.
On to `NC(=O)C1=C(O)[C@@]2(O)C(=O)C3=C(O)c4c(O)cccc4C[C@H]3C[C@H]2CC1=O`, for which the Potency in experiment [1] was 3.32 µM (active); in experiment [2], 2.63 µM (active).
Regarding `CC(C)[C@@H](c1ccc(C(F)(F)F)cc1CN(Cc1cc(C(F)(F)F)cc(C(F)(F)F)c1)c1nnn(C)n1)N1CCC(C(=O)O)CC1`, the Potency was 16.4 µM (active) in experiment [1] and 20.6 µM (active) in experiment [2].
Turning to `COc1cc(SC)ccc1C(=O)N1CCC(Cc2ccccc2)CC1`, the Potency in experiment [1] was 23.1 µM (active); in experiment [2], 16.6 µM (active) and 20.6 µM (active).
For `COc1cc(C(=O)OCCCN2CCCN(CCCOC(=O)c3cc(OC)c(OC)c(OC)c3)CC2)cc(OC)c1OC`, the Potency in experiment [1] and in experiment [2] was 21.1 µM (active) throughout.
As for `CC(=O)C1=C(C)N(c2cccc(C(F)(F)F)c2)C(=O)N[C@H]1c1ccc(C#N)nc1`, the viability (% of control) in experiment [1] was 83.3% [at 9.25 µM]. Moreover, in experiment [2], the viability, % of control was 87% [at 9.25 µM].
As for `COC(=O)[C@@H]1C2CC3c4[nH]c5ccccc5c4CCN3CC2CC[C@@H]1O` (some centres not stated), the Potency entry in experiment [1] and in experiment [2] was “inactive” each time.
As to `C=C1[C@H]2[C@H](O[C@@H]3O[C@H](COC(=O)/C=C/c4cc(OC)c(O)c(OC)c4)[C@@H](O)[C@H](O)[C@H]3O)OC=C(C(=O)O)[C@H]2C[C@@H]1O`, the Potency entry in experiment [1] and in experiment [2] was “inactive” throughout.
As to `CC(C)(O)C1CC=C(C(=O)OC[C@H]2O[C@@H](OC(=O)C3=CCC(C(C)(C)O)CC3)[C@H](O)[C@@H](O)[C@@H]2O)CC1` (some centres not stated), the Potency entry in experiment [1] and in experiment [2] was “inactive” in each case.
Turning to `C[C@@H]1O[C@@H](O[C@H]2[C@H](O[C@H]3[C@H](O[C@H]4CC[C@@]5(CO)C(CC[C@]6(C)C5CC=C5C7CC(C)(C)C[C@@H](O)[C@]7(C)CC[C@]56C)C4(C)C)O[C@H](C(=O)O)[C@@H](O)[C@@H]3O)OC[C@@H](O)[C@@H]2O)[C@H](O)[C@H](O)[C@H]1O` (some centres not stated), the viability (% of control) in experiment [1] is 63.5% [at 9.25 µM]. In addition, in experiment [2], the viability, % of control was 70% [at 9.25 µM].
Take `Cc1coc2c1CC1OC1(C)CCC1OC1(C)C2` (configuration not stated): the Potency entry in experiment [1] and in experiment [2] was “inactive” in each case.
As for `CC1(C)C2CCC(CO[C@@H]3O[C@H](CO[C@@H]4OC[C@](O)(CO)[C@H]4O)[C@@H](O)[C@H](O)[C@H]3O)C1C2` (some centres not stated), the Potency entry in experiment [1] and in experiment [2] was “inactive” in each case.
`NC(=O)NCCCC(NC(=O)Cc1ccccc1)C(=O)O` (configuration not stated): the Potency entry in experiment [1] and in experiment [2] was “inactive” each time.
Regarding `OCC(Cc1ccccc1)Nc1nc(Oc2ccc3c(c2)CCC3)nc2c1ncn2Cc1ccc(-c2ccccc2)cc1` (configuration not stated), the Potency was 18.4 µM (active) in experiment [1] and 7.31 µM (active) in experiment [2].
In the same order, the values of `OCC1=C[C@@H](O)[C@@H]2C=CO[C@@H](O[C@@H]3O[C@H](CO)[C@@H](O)[C@H](O)[C@H]3O)[C@H]12` are “inactive” and “inactive”.
Consider `Cc1c(-c2ccc(O)cc2)n(Cc2ccc(OCCN3CCCCCC3)cc2)c2ccc(O)cc12`, for which the Potency in experiment [1] is 18.8 µM (active) and 8.33 µM (active); in experiment [2] it was 23.7 µM (active) and 9.34 µM (active).
For `COc1cc2ncnc(Nc3ccc(O)cc3)c2cc1OC`, the figures for the Potency in experiment [1] and in experiment [2] were 3.26 µM (active) and 7.31 µM (active), respectively.
In the same order, the values of `OC[C@H]1O[C@@H](OCCc2ccccc2)[C@H](O)[C@@H](O)[C@@H]1O` are “inactive” and “inactive”.
Regarding `C=CC(=O)Nc1cc(Nc2ncc(Cl)c(-c3c[nH]c4ccccc34)n2)c(OC)cc1N(C)CCN(C)C`, the Potency in experiment [1] is 0.058 µM (active); in experiment [2], 0.0146 µM (active).
On to `Fc1ccc(-c2nc(C3CCNCC3)sc2-c2ccnc(NC3CC3)n2)cc1`, for which the Potency in experiment [1] was 10.3 µM (active); in experiment [2], 11.6 µM (active).
In the same order, the values of `COc1ccc(/C=C/C(=O)O[C@@H]2[C@@H](O)[C@H](C)O[C@@H](OC3C4C=COC(O[C@@H]5O[C@H](CO)[C@@H](O)[C@H](O)[C@H]5O)C4C4(CO)OC34)[C@@H]2O)cc1OC` (some centres not stated) are “inactive” and “inactive”.
The like results for `CC(C)(C)c1ccc(S(=O)(=O)Nc2ccc(-n3ccnc3)cc2)cc1` were, in that order, 10.3 µM (active) and 10.3 µM (active).
